# Dicer inh: blocks human Dicer maturation of pre-miR-21 | hit rate 6% among 47,000 | cat-ELCCA pre-miR-21 Dicer processing, chemiluminescence; stronger effect = higher value | Q9UPY3 | z-score at 25 µM; in the data active = z-score above about 3, passing the limit was not always enough;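 note: plate controls were vehicle for no effect and no enzyme for full effect; higher signal means more uncleaved substrate so more Dicer inhibition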
# Starred values were filed as active, the others as inactive. Only a selection was taken, and hits are over-represented in it overall.
SMILES,Dicer inh
COc1cc(C2c3c(oc4cc(C)c(C)cc4c3=O)C(=O)N2c2ccc(C)cn2)ccc1O (stereo not drawn),15*
COC(=O)c1ccccc1S(=O)c1cccc2cccc(CO)c12 (stereo not drawn),-0.77
C=CCOC(=O)c1sc(N2C(=O)c3oc4ccccc4c(=O)c3C2c2ccc(C)o2)nc1C (stereo not drawn),-0.43
Cc1ccc(S(=O)(=O)Nc2ccc(-c3cn4cccc(C)c4n3)cc2)cc1C,8.6*
O=C(Nc1cccc2cccnc12)C(Cl)(Cl)Cl,-0.2
CCOC(=O)Cc1csc(NC(=O)Nc2cc(C)cc(C)c2)n1,-1.2
Cc1ccc(S(=O)(=O)NC2=NCN(C3CCCCC3)CN2)cc1,2.3
CCSC1=N/C(=C\c2cccc(OC(C)=O)c2)C(=O)S1,0.88
N#Cc1cccc(Cn2cc(C(F)(F)F)ccc2=O)c1,-0.85
Brc1cccc(CNCc2ccc3c(c2)OCO3)c1,-0.08
CCOc1ccc2nc(NC(=O)c3ccc([N+](=O)[O-])o3)sc2c1,1
COC(=O)c1cc(OC)c(OC)cc1N(C)S(C)(=O)=O,2.2
O=S(=O)(c1ccccc1)N1CCSC1c1ccc(Br)cc1 (stereo not drawn),0.54
Nc1ncnc2sc3c(c12)CCCC3,-0.7
Cc1ccc2c(c1)-c1cc(C)nn1C(c1ccc(O)cc1)N2 (stereo not drawn),0.19
COc1ccc(Cl)cc1S(=O)(=O)n1ccnc1,-0.89
CCCCCSc1nnc2c(n1)OC(c1ccco1)Nc1ccccc1-2 (stereo not drawn),0.96
CC(C)(C)c1ccc(C(=O)C(C#N)=C2SCCCS2)cc1,-1.9
O=C(N/N=C/c1ccc(O)cc1)N/N=C/c1ccc(O)cc1,-2
O=C(COC(=O)c1ccccc1Cl)c1ccc(Br)cc1,-0.43
O=C(Nc1cc(C(F)(F)F)ccc1Cl)C(Cl)Cl,5*
CC1(C)CC(=O)C2=C(C1)OC1CCCCC21 (stereo not drawn),3.4*
COc1ccc(C2CC(=O)C3=C(C2)Nc2ccccc2NC3c2cccc(O)c2)cc1OC (stereo not drawn),3.5*
CC(C)(C)c1ccc(S(=O)(=O)N(C(=O)c2cccnc2)c2ccc3oc(=O)sc3c2)cc1,4.6*
CO[C@H]1O[C@@H]2O[C@]3(C)CC[C@@H]4[C@@H](C)CC[C@H]([C@H]1C)[C@]24OO3,-2.4
SMILES,Dicer inh
COc1ccc(C(=O)/C(C#N)=N/Nc2cccc(Cl)c2Cl)cc1,8.3*
O=C(Cn1cc(C(=O)c2ccco2)c2ccccc21)NCc1cccs1,-1.1
CC(C)(C)SCCN=C(Nc1ccc(Cl)cc1)c1ccccc1Cl,-2.7
CN(C)CCN1CNc2c(c(=O)n(C)c(=O)n2C)C1,3.5*
CC1CC(NC(=S)Nc2ccc(I)cc2F)CC(C)(C)C1 (stereo not drawn),1
COc1cccc(C2Sc3ccccc3NC3=C2C(=O)c2ccccc23)c1 (stereo not drawn),-0.15
FC(F)(F)c1ccc(-c2nnc(-c3ccc4nsnc4c3)o2)cc1,0.63
Fc1ccc(-c2csc(Nc3ncccn3)n2)cc1,0.34
Cc1nnc(SCC(=O)Nc2ncc3c(n2)CC(c2ccco2)CC3=O)s1 (stereo not drawn),2.8
CC(C)OC(=O)CSc1nnc(-c2ccccc2)o1,0.79
COC(=O)C1=C(C)NC2=C(C(=O)CC(c3ccccc3)C2)C1c1ccc(Br)cc1 (stereo not drawn),1.3
CC1=CC(C)(C)Nc2ccc(OC(=O)COc3ccccc3)cc21,-3.4
COC(=N)c1nccnc1SCc1ccc(F)cc1,-1.2
CCOC(=O)Cn1cnc2c(sc3nc(C)cc(C)c32)c1=O,-0.62
CC(=O)Nc1cccc(-n2nnc(SCc3ccccc3)n2)c1,1.1
N#Cc1c(SCc2ccc(Cl)cc2)nsc1Nc1ccc(Cl)cc1,3*
COc1ccc(O)c(C2=NN3C(C2)c2ccccc2OC3c2ccc(F)cc2)c1 (stereo not drawn),2.4
CSc1cc(-c2ccc(Cl)cc2)nc(C(C)(C)C)c1,0.21
C#CCC1(c2ccccc2)C(=O)c2ccccc2C1=O,0.75
O=C(O)CCCC(=O)N1CCN(c2ncccn2)CC1,0.99
Cc1ccc(C2OC3(C(=O)c4ccccc4C3=O)C3C(=O)N(Cc4ccc(Cl)cc4)C(=O)C23)cc1 (stereo not drawn),-0.17
CCOC(=O)C1=C(c2ccccc2)Nc2ncnn2C1c1cccc(Br)c1 (stereo not drawn),3.2*
Cc1ccc(Nc2nc(-c3ccccc3)cs2)nc1,2.1
CN(C)CCCNc1sc(-c2ccccn2)c([N+](=O)[O-])c1[N+](=O)[O-],0.03
O=C1C(=O)N(c2ccccn2)C(c2ccc(F)cc2)/C1=C(\O)c1ccc(Br)cc1 (stereo not drawn),1.8
SMILES,Dicer inh
COc1ccccc1N1CCN(C(=O)c2cc(C)on2)CC1,-0.05
Nc1ccc(-c2nc3cc4sc(-c5ccc(N)cc5)nc4cc3s2)cc1,-2.1
CCOC(=O)c1nnn(-c2nonc2N)c1-c1cccc2ccccc12,4*
COC(=O)c1scc(C)c1NC(=O)CC1NCCNC1=O (stereo not drawn),1.9
CCN(CC)C(=S)NC(=S)c1ccc(C)cc1,16*
CS(=O)c1sc(Cl)c2c1C(=O)CCC2 (stereo not drawn),-1.4
COC(OC)c1ccc(C#N)c(SCC(=O)c2ccccc2)n1,0.35
O=C1C(=O)N(Cc2cccnc2)C(c2ccc(F)cc2)/C1=C(\O)c1ccccc1 (stereo not drawn),-0.12
N#CC1=C(Nc2ccccc2Cl)SC(c2ccncc2)NC1=O (stereo not drawn),0.01
CCOC(=O)c1c(C)n(-c2ccccc2)c2cc(Br)c(O)cc12,3.7*
COc1ccc(N=C2SCC(=O)N2CCc2ccc(OC)c(OC)c2)cc1,2.3
CCn1c2ccccc2c2cc([N+](=O)[O-])ccc21,-0.68
COC(=O)c1ccc(CSc2ncccn2)cc1,-0.92
Cn1c(/C=C/c2cn(Cc3ccccc3)c3ccccc23)nc2ccccc2c1=O,10
O=C(CN1C(=O)/C(=C\c2ccc(F)cc2)N=C1c1ccccc1)c1ccco1,3.8*
CS(=O)c1sc(C#N)c2c1C(=O)CCC2 (stereo not drawn),-1.7
CC1=C(C(=O)Nc2cc(C)ccn2)C(c2cccs2)C2=C(CC(C)(C)CC2=O)N1 (stereo not drawn),-0.21
CCc1ccc(Oc2coc3cc(OC(=O)OC)ccc3c2=O)cc1,0.69
COc1cc2c(cc1OC)C1=C(C#N)CN(c3ccc(C)c(C)c3)CN1CC2,4.5*
COc1ccc(OCc2nc(CSc3nnc(C(F)(F)F)n3C)cs2)cc1,0.79
CC(C)(CC(=O)O)CC(=O)N1CCN(c2ccccn2)CC1,4.1*
Cc1ccc(NC(=O)NN2CC(=O)N(c3ccc(Cl)cc3)CC2=O)cc1,1.7
N#CC(C(=O)c1ccccc1Cl)=C1SCCCS1,-0.64
NC(=O)Cn1c(SC2CCCCC2)nc2ccccc21,1.7
Cc1ccc(C(=O)/C=C/Sc2nc(C)cc(C)n2)cc1,-1.6
SMILES,Dicer inh
CCSC1=N/C(=C\c2cccc(F)c2)C(=O)S1,-0.7
O=S(=O)(c1ccc(Cl)c2ccccc12)N1CCN(c2ccccc2)CC1,1.5
O=C(Nc1nc2c(s1)Cc1ccccc1-2)c1ccc(F)c(Cl)c1,1.2
CCOC(=O)c1c(C)oc2ccc(OC(C)=O)cc12,6.7
CCCN1C(=O)C2(/C(=C(/O)c3ccc(Cl)cc3)C(=O)C(=O)N2CCOC)c2ccccc21 (stereo not drawn),-1.6
COC(=O)C1(C(=O)OC)C2C3C4CC5C6C4C2C6C1C53 (stereo not drawn),5.4*
O=C1CCC(c2ccccc2)C(=O)C1C(=O)c1ccc(Cl)cc1Cl (stereo not drawn),0.16
Cc1ccc(CN2C(=O)C(O)(CC(=O)c3ccc(C)o3)c3cc(Cl)ccc32)cc1 (stereo not drawn),3.7*
CC(C)CCn1c(C(C)O)nc2ccccc21 (stereo not drawn),-1.2
CCOC(=O)c1csc(-c2sccc2Br)n1,-0.11
N[C@@H](Cc1ccc(O)c(O)c1)C(=O)O,5
O=C1CN(c2ccc(OC(F)(F)F)cc2)C(=O)CN1Cc1ccc2c(c1)OCO2,0.47
O=C(O)CNS(=O)(=O)c1ccc2[nH]c(=O)[nH]c2c1,0.48
Cc1noc(C)c1C(=O)Nc1ccc(-n2nc(C(F)(F)F)cc2C(F)(F)F)cc1,0.14
CCCOC(=O)COc1ccc2c(=O)c(Oc3cc(C)c(Cl)c(C)c3)coc2c1,-0.45

# High-throughput results (PubChem BioAssay)
